# According to PubChem BioAssay (Tox21):
# Several values for one entry are separate records, joined by “and”; a condition that tells them apart may be missing. Equal values may be shown once. Records with an inconclusive call do not appear. A call without a number means that no potency is given here. Some compounds were tested as several samples or in several runs, with calls that do not always agree. Activity calls are given as the source filed them. Unless noted, calls follow the shape of the dose curve; as a rule, active = well fitted curve in the direction sought with a large enough effect in the repeat runs; inconclusive = weak or mixed curves; inactive = no such curve, though single readings can be large; an effect the other way counts as inactive or inconclusive.
# How the values were obtained:
# [1] = qHTS assay to identify small molecule antagonists of the estrogen receptor alpha (ER-alpha) signaling pathway using the BG1 cell line in the presence of 0.1 nM 17-beta-estradiol - cell viability counter screen (AID 1259241); also: nearly all actives have a fitted effect of over 40% in size
# Summary of the method: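 Viability in VM7Luc4E2 cells after 22 hr compound exposure under 0.1 nM 17beta-estradiol stimulation, by CellTiter-Fluor.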
# [2] = qHTS assay to identify small molecule HDAC inhibitors (AID 1259364); also: top concentration of the series differs between compounds; nearly all actives have a fitted effect of over 45% in size
# Summary of the method: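 Wild-type HCT-116 cells were plated overnight, exposed to compounds for 2 h at 37 °C, then given HDAC-Glo class I/II luminogenic reagent for 30 min at room temperature before luminescence was read.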
# [3] = qHTS assay to identify small molecule HDAC inhibitors - cell viability counter screen (AID 1259365); also: nearly all actives have a fitted effect of over 50% in size; also: potency is read from the fitted curve at half-maximal effect
# Summary of the method: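 Cytotoxicity was gauged in wild-type HCT-116 cells after a brief 2hr treatment with DMSO-dissolved compounds at 37C and 5% CO2, using CellTiter-Glo luminescence developed for 30min at room temperature.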
# [4] = qHTS assay to identify small molecule antagonists of the sonic hedgehog signaling (Shh) pathway - cell viability counter screen (AID 1259367); also: nearly all actives have a fitted effect of over 55% in size; also: potency is read from the fitted curve at half-maximal effect
# Summary of the method: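 NIH/3T3-derived Gli1-Luc reporter cells (2,000 per well) rested 4 hr at 37 C, then received DMSO compounds plus conditioned medium. After 23 hr of treatment, CellTiter-Fluor was added for 1 hr at 37C and fluorescence read.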
# [5] = qHTS assay to identify small molecule agonists of the sonic hedgehog signaling (Shh) pathway (AID 1259368; calls by dose curve; also: series mostly up to about 92 µM; nearly all actives have a fitted effect of over 15% in size)
# Summary of the method: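 NIH/3T3-derived 3T3Gli1-Luc cells carrying a stably integrated Gli1 response element–firefly luciferase reporter were plated, left 4 hr at 37 C, then given compounds in DMSO for 24 hr. Luminescence was read 30 min after adding luciferase reagent.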
# [6] = qHTS assay to identify small molecule antagonists of the sonic hedgehog signaling (Shh) pathway (AID 1259369; calls by dose curve; also: nearly all actives have a fitted effect of over 45% in size; also: potency is read from the fitted curve at half-maximal effect)
# Summary of the method: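 NIH/3T3-derived 3T3Gli1-Luc cells with stably integrated Gli1-Luc reporter were preincubated 4hr at 37 C, then given compounds in DMSO plus Shh conditioned medium and incubated 24hr. Firefly luciferase luminescence read after 30min reagent at room temperature.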
# [7] = qHTS assay to identify small molecule agonists of the androgen receptor (AR) signaling pathway in the presence of an antagonist - cell viability counter screen (AID 1259379); also: nearly all actives have a fitted effect of over 25% in size; also: potency is read from the fitted curve at half-maximal effect
# Summary of the method: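 MDA-kb2 human breast carcinoma cells (stable MMTV-luciferase, AR/GR responsive) were seeded 3,000 cells/well, pre-incubated 5 hr at 37C without CO2, then given 3.0uM nilutamide and compounds at 15 concentrations for 16 hr. Viability was read by CellTiter-Fluor fluorescence.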
# [8] = qHTS assay to identify small molecule agonists of the estrogen receptor beta (ER-beta) signaling pathway - cell viability counter screen (AID 1259380); also: nearly all actives have a fitted effect of over 30% in size; also: potency is read from the fitted curve at half-maximal effect
# Summary of the method: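 ER-beta-UAS-bla HEK293T cells in medium with 2% charcoal-stripped FBS were preincubated 6 hr at 37C, dosed with compound in DMSO for 16 hr, then after the bla read, CellTiter-Glo was added for 30 min at room temperature; luminescence recorded.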
# [9] = qHTS assay to identify small molecule antagonists of the estrogen receptor beta (ER-beta) signaling pathway - cell viability counter screen (AID 1259382); also: nearly all actives have a fitted effect of over 55% in size; also: potency is read from the fitted curve at half-maximal effect
# Summary of the method: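 ER-beta-UAS-bla HEK293T cells (2,000/well, 2% charcoal-stripped FBS) were pre-incubated 6 hr at 37C, then given compound plus 1nM final 17-beta-estradiol for 16 hr. Viability was read in the same wells by CellTiter-Glo luminescence after 30 min at room temperature.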
# [10] = target: Thyrotropin receptor (Homo sapiens) (UniProt P16473); assay: qHTS assay to identify small molecule antagonists of the thyroid stimulating hormone receptor (TSHR) signaling pathway (AID 1259385; calls by dose curve; also: nearly all actives have a fitted effect of over 20% in size)
# Summary of the method: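 TSHR-HEK293 cells were plated and held 18 h at 37C/5% CO2, then given compound plus Ro20-1724 and stimulated with TSH at 1.5 ng/mL final. After 30 min at room temperature, cAMP was detected with cAMP-d2/anti-cAMP-cryptate (1 h) by fluorescence.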
# [11] = qHTS assay to identify small molecule antagonists of the androgen receptor (AR) signaling pathway using the MDA cell line in the presence of 0.5 nM R1881 - cell viability counter screen (AID 1259242); also: nearly all actives have a fitted effect of over 45% in size
# Summary of the method: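 MDA-kb2 cells (human breast carcinoma, stably carrying MMTV-luciferase reporter) were exposed to compounds with 0.5 nM R1881 (final) for 16 hr at 37C, 0% CO2; viability then read as live-cell protease fluorescence (CellTiter-Fluor, 30 min) in the same wells.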
# [12] = target: Androgen receptor (Homo sapiens) (UniProt P10275); assay: qHTS assay to identify small molecule antagonists of the androgen receptor (AR) signaling pathway using the MDA cell line in the presence of 0.5 nM R1881 (AID 1259243); also: nearly all actives have a fitted effect of over 50% in size
# Summary of the method: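 MDA-kb2 human breast carcinoma cells carrying an MMTV-luciferase reporter (AR- and GR-responsive) were plated, rested 5 hr at 37C, dosed with compounds, then stimulated with 0.5 nM R1881 (final) for 16 hr; luminescence was read after ONE-Glo.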
# [13] = qHTS assay to identify small molecule agonists of the sonic hedgehog signaling (Shh) pathway - cell viability counter screen (AID 1259366); also: nearly all actives have a fitted effect of over 50% in size; also: potency is read from the fitted curve at half-maximal effect
# Summary of the method: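 Stable Gli1-Luc NIH/3T3 clone, 2,000 cells/well. Compound exposure 24hr at 37C. Read-out: CellTiter-Fluor fluorescence.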
# [14] = target: Estrogen receptor beta (Homo sapiens) (UniProt Q92731); assay: qHTS assay to identify small molecule agonists of the estrogen receptor beta (ER-beta) signaling pathway (AID 1259377; active = well fitted activation curve with a large enough effect in the signal ratio in the repeat runs, not every such curve was filed as active; the % refers to the signal ratio; also: potency is read from the fitted curve at half-maximal effect)
# Summary of the method: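 Measured by fluorescence intensity from a B/G FRET beta-lactamase substrate (2 h, room temperature) in ER-beta-UAS-bla HEK293T cells treated with DMSO-dissolved compounds for 16 hr at 37C and 5% CO2.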
# [15] = target: Androgen receptor (Homo sapiens) (UniProt P10275); assay: qHTS assay to identify small molecule agonists of the androgen receptor (AR) signaling pathway in the presence of an antagonist (AID 1259381; calls by dose curve; also: nearly all actives have a fitted effect of over 15% in size; also: potency is read from the fitted curve at half-maximal effect)
# Summary of the method: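 MDA-kb2 human breast carcinoma cells carrying an MMTV-luciferase reporter (AR- and GR-responsive) were treated with compounds at 15 concentrations plus 3.0uM final nilutamide for 16hr at 37C without CO2; luminescence was read after ONE-Glo addition.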
# [16] = target: Estrogen receptor (Homo sapiens) (UniProt P03372); assay: qHTS assay to identify small molecule antagonists of the estrogen receptor alpha (ER-alpha) signaling pathway using the BG1 cell line in the presence of 0.1 nM 17-beta-estradiol (AID 1259244); also: nearly all actives have a fitted effect of over 50% in size; also: potency is read from the fitted curve at half-maximal effect
# Summary of the method: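 VM7Luc4E2 cells (endogenous full-length ER-alpha, stable 4xERE-luciferase) were grown 5 days in phenol red-free medium with charcoal-stripped FBS, then exposed 22 h at 37C to compounds plus 0.1 nM (final) 17beta-estradiol; ONE-Glo luminescence read-out.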
# [17] = target: Estrogen receptor (Homo sapiens) (UniProt P03372); assay: qHTS assay to identify small molecule agonists of the estrogen receptor alpha (ER-alpha) signaling pathway in the presence of an antagonist (AID 1259383; calls by dose curve; also: nearly all actives have a fitted effect of over 15% in size; also: potency is read from the fitted curve at half-maximal effect; as to activation: top concentration of the series differs between compounds)
# Summary of the method: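 VM7Luc4E2 cells (endogenous full-length ER-alpha, 4×ERE-luciferase) were precultured 5 days in phenol red-free medium with 10% charcoal-stripped FBS, given 10.0nM ICI-182,780 (final), then treated with compounds at 15 concentrations for 22hr at 37C; luminescence read with ONE-Glo.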
# [18] = qHTS assay to identify small molecule agonists or antagonists of the thyroid stimulating hormone receptor (TSHR) signaling pathway - wild type cell line counter screen (AID 1259384; calls by dose curve)
# Summary of the method: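 Wild-type HEK293 cells were plated 18 h at 37 C/5% CO2, pin-dosed with compound plus Ro20-1724 medium, held 30 min at room temperature, then given cAMP-d2 and anti-cAMP-cryptate; fluorescence was read after 1 h. Fifteen concentrations, triplicate.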
# [19] = qHTS assay to identify small molecule phospholipidosis (PLD) inducers (AID 1259344; active = well fitted curve in the direction sought with a large enough effect; an effect the other way counts as inactive or inconclusive)
# Summary of the method: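 HepG2 cells on collagen I, attached 4 h at 37 C, were co-treated with compound and LipidTOX Red dye for 24 h at 37 C, then fixed with paraformaldehyde plus Hoechst 33342 and imaged by high-content microscopy for phospholipid accumulation.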
# [20] = target: Estrogen receptor beta (Homo sapiens) (UniProt Q92731); assay: qHTS assay to identify small molecule antagonists of the estrogen receptor beta (ER-beta) signaling pathway (AID 1259378; active = well fitted inhibition curve with a large enough effect in the signal ratio in the repeat runs, not every such curve was filed as active; the % refers to the signal ratio)
# Summary of the method: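 ER-beta-UAS-bla HEK293T (GripTite) cells in 2% charcoal-stripped FBS medium were preincubated 6 hr at 37C, dosed with compound, then stimulated with 1 nM E2 (final) for 16 hr; beta-lactamase reporter read by B/G FRET fluorescence after 2 hr substrate loading.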
# Chain of Estrogen receptor (Homo sapiens) (P03372 whole entry, looked up): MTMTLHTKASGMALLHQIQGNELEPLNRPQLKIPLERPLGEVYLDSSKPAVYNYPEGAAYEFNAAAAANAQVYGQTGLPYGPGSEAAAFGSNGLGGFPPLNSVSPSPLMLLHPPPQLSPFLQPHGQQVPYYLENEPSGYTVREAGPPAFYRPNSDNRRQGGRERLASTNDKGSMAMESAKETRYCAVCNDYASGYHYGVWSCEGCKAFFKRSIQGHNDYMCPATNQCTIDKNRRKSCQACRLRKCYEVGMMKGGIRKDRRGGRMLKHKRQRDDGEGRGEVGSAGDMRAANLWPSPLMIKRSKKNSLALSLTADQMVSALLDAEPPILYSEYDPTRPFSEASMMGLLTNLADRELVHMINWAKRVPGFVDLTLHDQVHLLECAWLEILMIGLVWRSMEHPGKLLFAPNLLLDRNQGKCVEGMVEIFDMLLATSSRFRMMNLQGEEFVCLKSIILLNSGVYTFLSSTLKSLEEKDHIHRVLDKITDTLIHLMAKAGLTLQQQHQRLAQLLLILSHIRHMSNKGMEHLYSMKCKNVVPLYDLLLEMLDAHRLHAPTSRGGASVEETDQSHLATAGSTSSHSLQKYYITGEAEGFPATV
# Chain of Thyrotropin receptor (Homo sapiens) (P16473 whole entry, looked up): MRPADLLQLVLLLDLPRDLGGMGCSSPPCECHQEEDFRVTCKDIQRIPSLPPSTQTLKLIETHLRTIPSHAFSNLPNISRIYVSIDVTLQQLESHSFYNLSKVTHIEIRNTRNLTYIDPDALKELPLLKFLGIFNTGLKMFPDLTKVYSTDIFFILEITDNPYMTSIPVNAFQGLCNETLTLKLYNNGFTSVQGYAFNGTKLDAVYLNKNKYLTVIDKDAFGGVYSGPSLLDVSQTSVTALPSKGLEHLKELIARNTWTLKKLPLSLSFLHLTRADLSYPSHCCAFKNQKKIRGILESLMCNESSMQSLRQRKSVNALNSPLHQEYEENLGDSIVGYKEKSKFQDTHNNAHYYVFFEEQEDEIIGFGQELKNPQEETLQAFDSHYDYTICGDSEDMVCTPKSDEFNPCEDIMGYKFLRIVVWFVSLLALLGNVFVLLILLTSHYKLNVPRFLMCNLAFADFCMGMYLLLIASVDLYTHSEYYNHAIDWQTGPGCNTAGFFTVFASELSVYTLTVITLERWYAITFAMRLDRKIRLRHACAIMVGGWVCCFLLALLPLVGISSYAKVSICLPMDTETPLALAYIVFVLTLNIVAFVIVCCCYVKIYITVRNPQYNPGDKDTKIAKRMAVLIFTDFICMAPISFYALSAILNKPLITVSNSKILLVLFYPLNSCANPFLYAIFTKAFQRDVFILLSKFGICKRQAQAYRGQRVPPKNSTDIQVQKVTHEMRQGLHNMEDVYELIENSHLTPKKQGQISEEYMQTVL
# Chain of Androgen receptor (Homo sapiens) (P10275 whole entry, looked up): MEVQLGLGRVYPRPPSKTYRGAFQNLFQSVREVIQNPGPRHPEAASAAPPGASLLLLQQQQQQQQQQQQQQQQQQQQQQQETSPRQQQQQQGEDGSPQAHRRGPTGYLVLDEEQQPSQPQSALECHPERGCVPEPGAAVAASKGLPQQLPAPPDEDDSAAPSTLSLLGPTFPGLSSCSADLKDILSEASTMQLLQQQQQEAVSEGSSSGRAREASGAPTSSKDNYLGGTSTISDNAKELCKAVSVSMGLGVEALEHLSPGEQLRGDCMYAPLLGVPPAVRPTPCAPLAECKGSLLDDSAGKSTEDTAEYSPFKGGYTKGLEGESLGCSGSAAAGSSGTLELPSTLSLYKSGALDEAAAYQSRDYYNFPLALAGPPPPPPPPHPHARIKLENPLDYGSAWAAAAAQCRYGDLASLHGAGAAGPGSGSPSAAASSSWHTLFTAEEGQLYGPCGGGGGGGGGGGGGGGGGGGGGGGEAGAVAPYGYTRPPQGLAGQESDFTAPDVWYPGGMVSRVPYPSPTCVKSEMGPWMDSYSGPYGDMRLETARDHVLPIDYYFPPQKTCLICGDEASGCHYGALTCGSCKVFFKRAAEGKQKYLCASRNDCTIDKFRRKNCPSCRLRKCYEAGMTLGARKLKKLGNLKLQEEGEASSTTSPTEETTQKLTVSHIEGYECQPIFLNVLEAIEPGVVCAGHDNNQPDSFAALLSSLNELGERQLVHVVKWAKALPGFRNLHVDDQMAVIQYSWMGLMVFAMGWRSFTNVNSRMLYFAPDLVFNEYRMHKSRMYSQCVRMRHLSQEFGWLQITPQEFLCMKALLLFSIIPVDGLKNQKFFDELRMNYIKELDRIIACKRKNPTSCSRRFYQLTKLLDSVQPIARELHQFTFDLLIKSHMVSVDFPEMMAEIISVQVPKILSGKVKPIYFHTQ
# Chain of Estrogen receptor beta (Homo sapiens) (Q92731 whole entry, looked up): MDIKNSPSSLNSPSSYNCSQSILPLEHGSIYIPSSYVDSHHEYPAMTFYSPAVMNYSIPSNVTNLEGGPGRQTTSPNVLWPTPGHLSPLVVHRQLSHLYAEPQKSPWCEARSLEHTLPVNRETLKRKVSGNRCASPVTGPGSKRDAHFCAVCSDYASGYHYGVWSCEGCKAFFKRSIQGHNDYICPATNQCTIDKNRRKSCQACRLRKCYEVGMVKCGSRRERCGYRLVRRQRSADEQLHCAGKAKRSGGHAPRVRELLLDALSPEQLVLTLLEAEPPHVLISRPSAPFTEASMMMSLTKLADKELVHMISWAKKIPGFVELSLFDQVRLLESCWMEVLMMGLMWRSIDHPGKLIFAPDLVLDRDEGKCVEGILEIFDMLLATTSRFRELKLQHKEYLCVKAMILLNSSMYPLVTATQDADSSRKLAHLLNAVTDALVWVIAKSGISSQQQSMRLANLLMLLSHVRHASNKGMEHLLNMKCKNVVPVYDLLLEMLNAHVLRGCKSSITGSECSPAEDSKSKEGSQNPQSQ
SMILES,Potency [1],Potency [2],Potency [3],Potency [4],Potency [5],Potency [6],Potency [7],Potency [8],Potency [9],Potency [10],Potency [11],Potency [12],Potency [13],Potency [14],Potency [15],Potency [16],Potency [17],outcome [18],outcome [19],Potency [20]
CCc1cnc(C2=NC(C)(C(C)C)C(=O)N2)c(C(=O)O)c1 (centres undefined),inactive,inactive,inactive,inactive,inactive,inactive,inactive,inactive,inactive,inactive,,,,,,,,,,
O=C(O)COc1cc(Cl)c(Cl)cc1Cl,,inactive,inactive,inactive,inactive,inactive,inactive,inactive,inactive,inactive,inactive,inactive,inactive,inactive,inactive,,,,,
O=C1c2ccccc2C(=O)N1SC(Cl)(Cl)Cl,inactive,inactive,inactive,9.55 µM (active) and 17.2 µM (active),inactive,1.07 µM (active) and 1.93 µM (active),26.9 µM (active) and 27.3 µM (active),,inactive,inactive,,,12 µM (active) and 9.69 µM (active),inactive,,15.1 µM (active) and 21.7 µM (active),inactive,inactive,,
CC[N+]1(CCOC(=O)C(O)(c2ccccc2)c2ccccc2)CCCCC1,inactive,inactive,inactive,inactive,inactive,,inactive,inactive,inactive,inactive,,,,,,inactive,inactive,inactive,inactive,
CCOC(=O)c1cn2nc(OP(=S)(OCC)OCC)cc2nc1C,inactive,inactive,inactive,inactive,inactive,,inactive,inactive,inactive,,,,inactive,inactive,,inactive,inactive,inactive,,
CCCCCCCCCCCC[N+](C)(C)CCOc1ccccc1,inactive,inactive,61.1 µM (active) and inactive,48.6 µM (active),inactive,,68.6 µM (active),21.7 µM (active) and 11.9 µM (active),19.3 µM (active) and 15 µM (active),inactive,,,24.3 µM (active),,,54.5 µM (active) and inactive,inactive,inactive,inactive,
FC(Cl)(Cl)C(F)(Cl)Cl,inactive,inactive,inactive,inactive,inactive,inactive,inactive,inactive,inactive,inactive,,,inactive,,,inactive,inactive,,,
CC(C)(C)NCC(O)c1cc(Cl)c(N)c(C(F)(F)F)c1 (centres undefined),,inactive,inactive,9.44 µM (active),inactive,inactive,inactive,inactive,inactive,inactive,inactive,inactive,7.5 µM (active),inactive,inactive,inactive,inactive,,inactive,
O=C1NC(=O)C(=O)C(=O)N1,inactive,inactive,inactive,inactive,inactive,,inactive,inactive,inactive,inactive,,,,,,inactive,inactive,inactive,,
C[C@H]1O[C@H](OC2[C@@H](O)[C@@H](O)C(O)[C@H](O)[C@H]2O)[C@@H](N)C[C@@H]1N=C(N)C(=O)O (some centres undefined),inactive,inactive,inactive,inactive,inactive,inactive,inactive,inactive,inactive,inactive,,,inactive,inactive,,inactive,inactive,inactive,,inactive
CCC1(CC)C(=O)NC(=O)NC1=O,inactive,inactive,inactive,inactive,inactive,inactive,inactive,inactive,inactive,,,,,inactive,,inactive,inactive,,inactive,inactive
CNC(=O)Oc1cccc(N=CN(C)C)c1,inactive,inactive,inactive,inactive,inactive,inactive,,inactive,inactive,inactive,,,inactive,,,inactive,inactive,inactive,,
CCC(=O)O[C@@H]1C=C2CCC3C(CCC4(C)C3CC[C@@H]4OC(=O)CC)C2CC1 (some centres undefined),,inactive,inactive,inactive,inactive,inactive,inactive,,inactive,,inactive,inactive,inactive,298 nM (active),188 nM (active),inactive,531 nM (active),inactive,,
O=C=NC1CCCCC1,inactive,inactive,inactive,inactive,inactive,inactive,inactive,inactive,inactive,inactive,,,inactive,inactive,,inactive,inactive,inactive,,inactive
O=C(NC(=O)c1cc(F)c(F)cc1Cl)Nc1cc(F)ccc1N1CCC(C(=O)O)CC1,inactive,inactive,inactive,inactive,inactive,,inactive,inactive,inactive,inactive,,,inactive,,,inactive,inactive,inactive,,
O=C(O)C(F)(F)C(F)(F)C(F)(F)C(F)(F)C(F)(F)F,inactive,inactive,inactive,inactive,inactive,inactive,inactive,inactive,inactive,inactive,,,,inactive,,inactive,inactive,,,inactive
COc1cc(CC(C)N)c(OC)cc1Br (centres undefined),inactive,inactive,inactive,inactive,inactive,15.9 µM (active),inactive,63.2 µM (active),,inactive,,,inactive,,,inactive,inactive,inactive,,
CC(Oc1cccc(Cl)c1)C(=O)O (centres undefined),inactive,inactive,inactive,inactive,inactive,,inactive,inactive,inactive,inactive,,,,,,,,inactive,,
